pPAFAH inh = pPAFAH (human) enzyme inhibition; inhibition, % at 3.39 µM; Q13093; recombinant pPAFAH, FP-rhodamine probe fluorescence polarization; 330,000 tested, 1.5% active;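 active means inhibition above the mean inhibition across the screen plus 3 SD, cut at about 25% in these data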;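 further: inhibitors block binding of the rhodamine activity-based probe so polarization drops; 0% = enzyme with DMSO and 100% = wells lacking pPAFAH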
PAFAH2 FP inh = inhibitors of human PAFAH2; Q99487; inhibition, % at 3.39 µM; AID 492956; 340,000 tested, 0.99% active; recombinant PAFAH2, FP-rhodamine activity probe, fluorescence polarization;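 active means inhibition above the mean over all tested compounds plus 3 SD, cut at about 30% in these data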;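 further: inhibitors block probe labeling of enzyme so polarization drops; 0% = enzyme with DMSO and 100% = wells lacking PAFAH2 protein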
Fam108B inh = Fam108B inhibition, counter-screen for RBBP9 inhibitors; recombinant Fam108B, FP-Rh probe fluorescence polarization; inhibition, % at 9.51 µM; 300,000 tested, 0.33% active;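 active means inhibition above the screen mean inhibition plus 3 SD, computed separately per campaign, cut at about 18% in these data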;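 further: inhibitors lower polarization as less probe binds the enzyme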
PAFAH1B3 inh = inhibitors of human PAFAH1B3. AID 492972. 340,000 tested, 0.28% active. inhibition, % at 3.39 µM. recombinant PAFAH1B3, FP-rhodamine probe, fluorescence polarization. Q15102;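 active means inhibition above the screen-wide average of all tested compounds plus 3 SD, cut at about 25% in these data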;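 further: 0% = enzyme with DMSO only and 100% = wells lacking PAFAH1B3 protein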
PAFAH1B2 FP inh = blocks human PAF acetylhydrolase 1b catalytic subunit 2; P68402; recombinant PAFAH1B2, FP-rhodamine activity probe, fluorescence polarization; inhibition, % at 3.39 µM; 340,000 tested, 1.2% active; AID 492953;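 active means inhibition above the mean of all tested compounds plus 3 SD, cut at about 24% in these data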;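 further: 0% = enzyme with DMSO and 100% = wells lacking PAFAH1B2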
Target sequence (P68402 whole entry, looked up): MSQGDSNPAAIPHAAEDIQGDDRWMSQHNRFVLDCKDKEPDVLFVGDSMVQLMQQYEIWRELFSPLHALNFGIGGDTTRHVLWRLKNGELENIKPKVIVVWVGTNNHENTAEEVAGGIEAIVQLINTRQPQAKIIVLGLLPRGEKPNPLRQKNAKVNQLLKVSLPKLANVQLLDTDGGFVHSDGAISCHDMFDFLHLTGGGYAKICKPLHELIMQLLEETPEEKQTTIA
PME-1 primary = blocks human protein phosphatase methylesterase 1; Q9Y570; recombinant PME-1, FP-Rh probe fluorescence polarization; inhibition, % at 5.9 µM; 320,000 tested, 0.53% active; AID 2130;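 active means inhibition above the campaign mean of all compounds plus 3 SD, cut at about 26% in these data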;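 further: competitive labeling of PME-1 active site by serine hydrolase directed probe; 0% = PME-1 with DMSO and 100% = wells lacking PME-1 enzyme; inhibitors block probe labeling so polarization falls and inhibition rises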
Target sequence (Q9Y570 whole entry, looked up): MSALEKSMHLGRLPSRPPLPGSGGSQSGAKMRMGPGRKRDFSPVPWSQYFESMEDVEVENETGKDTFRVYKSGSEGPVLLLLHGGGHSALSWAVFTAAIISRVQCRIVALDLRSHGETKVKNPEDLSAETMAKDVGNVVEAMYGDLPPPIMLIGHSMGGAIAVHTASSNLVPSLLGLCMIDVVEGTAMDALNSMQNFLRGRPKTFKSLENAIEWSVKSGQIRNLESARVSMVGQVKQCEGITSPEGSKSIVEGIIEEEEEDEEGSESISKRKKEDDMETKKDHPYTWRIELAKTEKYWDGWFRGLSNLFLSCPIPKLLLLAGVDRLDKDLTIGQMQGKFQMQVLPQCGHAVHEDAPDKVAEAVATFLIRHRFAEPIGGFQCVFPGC
PAFAH2 FP conf = confirmation of human PAFAH2 inhibitors | shares compounds with PAFAH2 FP inh | recombinant PAFAH2, FP-rhodamine activity probe, fluorescence polarization | inhibition, % at 3.39 µM | 2,300 tested, 65% active | AID 493030;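 active means mean inhibition over three repeats above a set limit taken from the earlier primary screen, cut at about 30% in these data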;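 further: inhibitor blocks binding of rhodamine activity probe so polarization falls; 0% = enzyme with DMSO and 100% = wells lacking PAFAH2 protein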
An asterisk follows results filed as active; · = no result shown. Hits are enriched below; roughly 2.8% of the tested compounds scored in any of these assays.

SMILES	pPAFAH inh	PAFAH2 FP inh	Fam108B inh	PAFAH1B3 inh	PAFAH1B2 FP inh	PME-1 primary	PAFAH2 FP conf
COc1nc(NC2OC(CO)C(O)C(O)C2O)c(N)c(=O)[nH]1 (configuration not stated)	·	-1	·	7	4	·	·
Cc1cccc(C)c1NC(=O)COC(=O)Cc1ccsc1	23	-7	0	-2	3	4	·
N=C1/C(=C\c2ccc(-c3cc(Cl)cc(Cl)c3)o2)C(=O)N=C2SC=C(c3ccccc3)N12	12	-12	5	-6	-5	23	·
O=C(N/N=C/c1cc([N+](=O)[O-])ccc1O)C1CCCCC1	8	59*	7	7	9	-3	41*
CCC(=O)Nc1ccc(C(=O)OCc2ccc(Cl)c(Cl)c2)cc1	0	36*	-3	-2	-2	-3	47*
CN(C)C1=NC[C@H](Cc2ccccc2)N1CC1CCCCCC1	2	-2	3	2	1	2	·
NN=C1c2ccccc2-c2ccc(N)cc21	·	-5	·	5	2	·	·
COc1ccc(C(=O)OCC(=O)Nc2ccc(Cl)cn2)cc1	6	56*	-2	1	3	-2	54*
Cc1ccc(C(=O)O/N=C(\c2ccccc2)c2cccnc2)cc1	15	73*	1	6	3	3	80*
COC(=O)C1=CN(Cc2ccc(OC)cc2)C=C(C(=O)OC)C1c1cc(OC)c(OC)c(OC)c1	0	3	-4	3	15	4	·
COc1ccc(-c2sc3ccc(N4CCOCC4)cc3c2C#CC(C)(C)O)cc1	10	5	·	-2	-2	15	·
Cc1c(Cc2ccccc2)sc(/N=C/c2ccc3ccccc3c2)c1C(N)=O	10	-25	-5	-2	-9	-1	·
C=CCn1c(SCC#N)nc2ccccc2c1=O	-1	-10	-4	8	2	2	·
COCCNC(=O)C(c1ccc(F)cc1)N(C(=O)CCC(=O)Nc1ccccn1)c1ccc(C)cc1 (configuration not stated)	5	4	1	2	7	-1	·
Cc1ccsc1CN(C)C(=O)CN1C(=O)NC2(CCCCC2C)C1=O (configuration not stated)	-3	-1	·	6	2	-2	·
CC(C)n1nnnc1SCC(=O)NC1CCCC1	-4	7	2	-8	6	-2	·
CCOc1ccc(S(=O)(=O)N2CCN(C(=O)C3CSC4(C)CCC(=O)N34)CC2)cc1 (configuration not stated)	1	9	·	-1	2	3	·
CCN1C[C@@H]2[C@@H]3C(=O)N(Cc4ccccc4)C(=O)[C@@H]3[C@](Cc3ccccc3)(C1=O)N2C(=O)c1ccc(C(C)(C)C)cc1	·	5	·	1	-2	·	·
CSc1nc(C)cc(OCNC(=O)c2cccs2)n1	5	54*	-2	10	1	4	51*
Cn1c(C(=O)OCC(=O)NCc2ccco2)cc2sccc21	14	45*	-1	19	-5	11	22
N#C/C(=C\c1ccccc1)c1nc2ncccc2[nH]1	9	8	3	9	5	6	·
Cc1ccc(C(=O)c2c3ccc([N+](=O)[O-])cc3[n+]([O-])n2CCC(N)=O)cc1	9	8	-1	4	0	13	·
Cc1ccc(N=C(NOC(=O)c2ccccc2)c2nonc2N)c(C)c1	5	68*	-14	-7	-1	7	67*
COc1cccc(NC(=O)COC(=O)c2ccco2)c1	7	68*	-4	-2	-1	2	63*
COc1ccc(C(=O)OCC(=O)Nc2ccc(OC)c(S(=O)(=O)N3CCCCC3)c2)cc1[N+](=O)[O-]	·	15	·	-1	1	·	·
SMILES	pPAFAH inh	PAFAH2 FP inh	Fam108B inh	PAFAH1B3 inh	PAFAH1B2 FP inh	PME-1 primary	PAFAH2 FP conf
O=C(OCc1nnc(-c2ccccc2)o1)c1cccc(-n2cnnn2)c1	-6	47*	4	6	3	-2	40*
COc1cccc(/C=C/C(=O)OCC(=O)Nc2cc(C(F)(F)F)ccc2Cl)c1	2	33*	-6	2	-3	-2	24
Cc1cccc(C(=O)NCC(=O)OCC(=O)NC2CCCCC2)c1	5	57*	·	5	2	·	41*
O=C(CN1CC(c2ccccc2)CC1=O)Nc1ccc2c(c1)OCO2 (configuration not stated)	2	32*	1	-6	0	3	14
Cc1cc(C)c(NC(=O)CNC(=O)COC(=O)Cc2cccs2)c(C)c1	11	-7	0	-2	-1	-2	·
O=C(COC(=O)/C=C/c1ccc(F)cc1)NCC1CCCO1 (configuration not stated)	2	38*	·	15	1	·	26
Cc1ccc(S(=O)(=O)N2CCCCC2)cc1C(=O)N1C(C)CCCC1C (configuration not stated)	-4	8	·	4	6	·	·
O=C(COC(=O)c1cccs1)NCc1ccccc1	6	47*	2	10	2	-1	34*
Cc1ccccc1-c1nc2sc(C)c(C)c2c(=O)o1	0	68*	-2	4	-3	-2	54*
Cc1ccc(N=C(NO)c2nonc2N)c(C)c1	0	-4	2	1	-4	-2	·
O=C(COC(=O)c1ccc(Cl)nc1)Nc1ccc2c(c1)CCC2	-2	42*	·	10	-8	·	32*
c1ccc(C2[C@H]3CN(CC4CCCCC4)[C@H](c4ccccc4)C34CC2(c2cccnc2)C4)cc1 (some centres not stated)	4	56*	1	17	2	4	-2
CCOC(=O)[C@H]1[C@H]2COc3ccc(OC)cc3[C@@H]2N2C(=O)c3ccccc3NC(=O)[C@@]12C	-4	4	-1	11	1	-5	·
O=[N+]([O-])c1cccc(S(=O)(=O)Nc2ccc(S(=O)(=O)Nc3nccs3)cc2)c1	2	2	6	6	0	8	·
Cc1c2ccccc2cc[n+]1CCCS(=O)(=O)[O-]	3	-6	-1	6	-4	-4	·
COC(=O)c1sccc1NC(=O)/C=C/C(=O)O	-3	3	0	0	2	-9	·
CCS(=O)(=O)c1ccc(O)c(NC(=O)COc2ccccc2)c1	14	48*	4	1	6	2	44*
CCCOc1ccc(-c2nc(SCc3ccccc3)[nH]c(=O)c2C#N)cc1OC	7	0	-5	6	5	-8	·
COc1ccc(/C=C/C(=O)OCC(=O)NCc2ccco2)c(OC)c1	13	74*	3	-1	1	2	69*
COC(=O)c1c(NC(=S)NNC(=O)c2ccc(Cl)s2)sc(C(=O)N(C)C)c1C	10	50*	3	5	3	7	41*
CCc1cc(/C(Cc2cscn2)=N\O)c(O)cc1O	7	5	3	11	4	2	·
COc1cc(OC)c(C(=O)OCC(=O)NC23CC4CC(CC(C4)C2)C3)cc1OC	5	97*	·	7	1	·	82*

Screens as filed in PubChem BioAssay.
